Publication PMC12136788
Changes are numbered by the printed parent chain. Whole data set: some 5,800 sequences, median “enrichment r” near 0.68, cut for the highest 2% near 11. Shown is part of a subset that was picked to be rich in the highest values.

T1: UNK ZnF1-6 (called full-length) (human, UniProt Q9C0B0 30-357)
T1 sequence: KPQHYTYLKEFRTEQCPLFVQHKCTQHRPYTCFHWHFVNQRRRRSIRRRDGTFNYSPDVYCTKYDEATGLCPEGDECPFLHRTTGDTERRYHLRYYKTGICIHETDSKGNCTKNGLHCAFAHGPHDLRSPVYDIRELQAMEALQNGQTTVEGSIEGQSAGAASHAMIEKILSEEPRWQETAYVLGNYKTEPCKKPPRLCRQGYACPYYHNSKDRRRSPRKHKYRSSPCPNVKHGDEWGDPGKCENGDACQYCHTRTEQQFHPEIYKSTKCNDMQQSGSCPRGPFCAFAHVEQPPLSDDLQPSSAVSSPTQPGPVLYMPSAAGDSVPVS

B1: chr1:203709306:203709407:+|CDS|ENSG00000058668|msi1|total|mutant (ssRNA)
RNA: GGGAGUUCUACAGUCCGACGAUCUCCAGAGAAGGAGGGAGGCCUGCCUCGGCAGGUGGGCAACAAGACCGAGUGUGCUCUGCCCGGCUUUGUCACAGAUCUGAAGCAGGAUUAUCAGGCUGUGCGUAAUGAAGUGCCCGAGGACAACAGAGGAUUGAGCAUCA
B2: chr1:225789428:225789553:+|3pUTR|ENSG00000143742|unk|FALSE|unique (ssRNA)
RNA: GGGAGUUCUACAGUCCGACGAUCUUAGAGAAAGUGUUGGGACAGAAAGUACUUUAUGUAACUAAGUGGGCUGUUCAGAAGCUUAGAGGUCAUUUUUUGUAAUUUUCUUUUUAAUUACUUUAGAGAGCUAGGGAUGCAAAUGUUCAACAGAGGAUUGAGCAUCA
B3: chr22:27980698:27980799:-|3pUTR|ENSG00000100154|unk|total|mutant (ssRNA)
RNA: GGGAGUUCUACAGUCCGACGAUCUAACCAUUAAUUUAUUUUAUAAAGAAAGGAAAUGCUGAAAGUCGUAUCCGUACUGAGUUCCGUUGGAGAAUUCCGAUAAGUAAGUAUCUUUCCGGUAAUUCUAAAAUUAAAAUCCUACCCCAACAGAGGAUUGAGCAUCA
B4: ENSG00000124766:be:win_3501|3pUTR|ENSG00000124766|bound_else_gene|NA|bound_elsewhere_windowed (ssRNA)
RNA: GGGAGUUCUACAGUCCGACGAUCAACUUGUAAACCACAUCUUUUUUGCACUUUUUUUAUAAGCAAAAACGUGCCGUUUAAACCACUGGAUCUAUCUAAAUGCCGAUUUGAGUUCGCGACACUAUGUACUGCGUUUUUCAUUCUCAACAGAGGAUUGAGCAUCA
B5: chr10:60791946:60792061:+|CDS|ENSG00000170312|unk|FALSE|unique (ssRNA)
RNA: GGGAGUUCUACAGUCCGACGAUCGUCAGCUCGUUACUCAACUCCAGUUGACAUUUGGAGUAUAGGCACCAUAUUUGCUGAACUAGCAACUAAGAAACCACUUUUCCAUGGGGAUUCAGAAAUUGAUCAACUCUUCAGGAUUUUCAACAGAGGAUUGAGCAUCA
B6: chr19:13098382:13098626:+|3pUTR|ENSG00000008441|msi1|FALSE|unique (ssRNA)
RNA: GGGAGUUCUACAGUCCGACGAUCACGCAGUAUAUACGAGUAUCUCUAUAUAUAGUACUAAUGGAUUUGGUGUGCUUCCCCCUUAGCGUCCCCCUCCCUCUGCUCCUCCUCCUUCAGCCUGGUCUCCCCCUCUUCUCUGCCCUCCAACAGAGGAUUGAGCAUCA
B7: chr16:1487315:1487970:-|CDS|ENSG00000251692|control|control|control (ssRNA)
RNA: GGGAGUUCUACAGUCCGACGAUCGGGGGAGCUGGCGCAGCUCAAGGCCUGGGUGAGGAAGCUGCAGCGCCGAGGCCGGAAAGUAGACACGCGGCUGCGGGCCUUGGACCUCACCCUGGGCGAGAGGAGCCAGCAGCGGGCCCGCAACAGAGGAUUGAGCAUCA
B8: chr10:52765379:52768136:-|three_prime_utr|ENSG00000165471|control|control|control (ssRNA)
RNA: GGGAGUUCUACAGUCCGACGAUCUUGUUCCUUUUGUGGGCAAUCACUAAAAAUGAUCACUAACAGCACCAACAAAGCAAUAAUAGUAGUAGUAGUAGUUAGCAGCAGCAGUAGUAGUCAUGCUAAUUAUAUAAUAUUUUUAAUCAACAGAGGAUUGAGCAUCA
B9: ENSG00000006432:stop:overlap|stop_codon|ENSG00000006432|stop_codon|NA|stop_codon (ssRNA)
RNA: GGGAGUUCUACAGUCCGACGAUCGAGCGGAACUGAACACACACAGGCCUGCCCCUUAUGAGAUCCAGCAGGAGUUCUGGUCUUAGCACGAAAAGGAUUGGGGCGGGCAAGGGGGACAGCCAGCGGAGAUGAGGGGAGCUGGCGCAACAGAGGAUUGAGCAUCA
B10: chr3:112140897:112141281:-|three_prime_utr|ENSG00000172139|control|control|control (ssRNA)
RNA: GGGAGUUCUACAGUCCGACGAUCACUUUUUGCAAAAUUUCCUUGAUUUAAAAUAUUUGUUAUUUUAAAUAUACAAAACAUUUUAGAAAAUCUUAGAGUAAAUUUUAGUCUUAAAGCCAGAAAAUAAGUUUAUAGCCAUCUAGACAACAGAGGAUUGAGCAUCA
B11: chr6:149410404:149410522:+|3pUTR|ENSG00000055208|unk|total|mutant (ssRNA)
RNA: GGGAGUUCUACAGUCCGACGAUCUUAUAUUUCUAUAUGUACCGUGUAACCGCCUUUUGUUAACUAAUUUUCUUUUUUCCUUUCCGUAAUUAAGCACGAUCAUGUCCCUUUUUAAGCCUUACCUGAGAGGAACAAUGCCUUAAACAACAGAGGAUUGAGCAUCA
B12: chr6:149410404:149410522:+|3pUTR|ENSG00000055208|unk|FALSE|bound_elsewhere (ssRNA)
RNA: B11 RNA with C41U, C42A, C49U, C50A, C83U, C84A
B13: chr17:142788:147440:-|three_prime_utr|ENSG00000272636|control|control|control (ssRNA)
RNA: GGGAGUUCUACAGUCCGACGAUCGAGACCUCAGCACCUGCCCAGGGGAAGGGGACACGCCCAUCUGGGAGCAAAGACCCUUCUAGAGGCCAGCCCCGGCUGAGAGGACAGGAGUGUGGGGGCGCCUUGGCGGACAGUGGGAACCAACAGAGGAUUGAGCAUCA
B14: chr6:132743869:132744491:-|three_prime_utr|ENSG00000112303|control|control|control (ssRNA)
RNA: GGGAGUUCUACAGUCCGACGAUCAUGUGGGACCAGCAAUUCAGCAAUAACUUACCUGCUAAUAUUCAUAUUAUUAAUGAUCAUAGCUUUGCAAAAUAUUGUAAUGUUAUAGGGCGUCUCUUUAUCACUCAGCUUCUGCAUCAUCAACAGAGGAUUGAGCAUCA
B15: chr2:15946816:15946917:+|3pUTR|ENSG00000134323|unk|FALSE|unique (ssRNA)
RNA: GGGAGUUCUACAGUCCGACGAUCUAUAUGCCUUUUUCCUAGCCUGUUUCUUCCUGUUAAUGUAUUUGUUCAUGUUUGGUGCAUAGAACUGGGUAAAUGCAAAGUUCUGUGUUUAAUUUCUUCAAAAUGUAUAUAUUUAGUGCUCAACAGAGGAUUGAGCAUCA

What follows are binders tested against T1, UNK ZnF1-6 (called full-length) (assay: nsRBNS (natural sequence RNA bind-n-seq); RBNS binding buffer (assumed for nsRBNS): 25 mM Tris pH 7.5, 150 mM KCl, 3 mM MgCl2, 0.01% Triton X-100, 500 ug/ml BSA, 20 U/ml SUPERase-In, 4 C; UNK is unkempt and MSI1 is Musashi-1; names of the RNAs are library labels; protein concentration not given here; high values mean tight binding).
For B1, the binding signal was 0.691 enrichment R. For B2, the binding signal was 1.53 enrichment R. With B3 the binding signal was 0.76 enrichment R. Binder B4 has a binding signal of 0.497 enrichment R. With B5 the binding signal was 0.452 enrichment R. B6 showed a binding signal of 1.99 enrichment R. For B7, the binding signal was 0.727 enrichment R. Work on B8 yielded a binding signal of 16.5 enrichment R. B9 showed a binding signal of 11.7 enrichment R. B10 gave a binding signal of 2.83 enrichment R. With B11 the binding signal was 4.24 enrichment R. Binder B12 has a binding signal of 66 enrichment R. In the case of B13, the binding signal is reported as 0.805 enrichment R. Work on B14 yielded a binding signal of 0.744 enrichment R. For B15, the binding signal was 1.93 enrichment R.
